The list is not random: actives were taken first. Their share in the collection is about 2.3%.
HTR1E antagonist: 5-HT1E receptor antagonists, primary screen, cell-based, HTS; AID 571, 2007; CHO 5-HT1E Ga15 NFAT-bla reporter, FRET, antagonist; 65,000 compounds, 0.99% hits; inhibition, % at 6 µM; 5-hydroxytryptamine receptor 1E (Homo sapiens), P28566;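 active means inhibition above a set limit, the mean inhibition across every tested compound plus 3 SD, cut at about 29% in these data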;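 further: signal is the 460 over 535 nm emission ratio of beta-lactamase substrate; 0% = agonist plus DMSO wells and 100% = wells without agonist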
5HT1E ag: 5-HT1E receptor agonists, primary screen, cell-based, HTS | CHO 5-HT1E Ga15 NFAT-bla reporter, FRET; 0% DMSO wells, 100% control agonist wells | activation, % at 6 µM | 65,000 compounds, 0.69% hits | AID 574, 2007;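 active means activation above a set limit, the screen-wide mean activation plus 3 SD, cut at about 8.5% in these data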;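 further: 100% = positive control agonist at 1 µM giving full maximal response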
Htt clearance: clearance of mutant huntingtin inclusions, primary screen, imaging, HeLa Exon1htt(103Q)mCFP, confocal imaging. aggregate imaging; zero = plate's median compound well. inhibition, % at 1.5 µM. 47,000 compounds, 0.42% hits. AID 853, 2007;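 active means inhibition of aggregate fluorescence above about 70%, also judged a hit by eye on the cell image, limit read from the data, passing the limit was not always enough; inconclusive means no rule stated for this call; inactive means not judged a hit on image review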;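 further: cells exposed to compound for three days before fixation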
HTR1A agonist: human 5-HT1a receptor agonists, primary screen, cell-based, CHO, Ga15 NFAT-bla reporter; 5-hydroxytryptamine receptor 1A (Homo sapiens), P08908; activation, % at 10 µM; CHO 5-HT1a Ga15 NFAT-bla reporter, FRET ratio; 0% basal, 100% maximal reference agonist; 65,000 compounds, 0.56% hits;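 active means activation above the screen-wide mean activation plus 3 SD, cut at about 19% in these data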;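 further: 0% = DMSO wells and 100% = 5-CT at EC100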
Target sequence (P08908 whole entry, looked up): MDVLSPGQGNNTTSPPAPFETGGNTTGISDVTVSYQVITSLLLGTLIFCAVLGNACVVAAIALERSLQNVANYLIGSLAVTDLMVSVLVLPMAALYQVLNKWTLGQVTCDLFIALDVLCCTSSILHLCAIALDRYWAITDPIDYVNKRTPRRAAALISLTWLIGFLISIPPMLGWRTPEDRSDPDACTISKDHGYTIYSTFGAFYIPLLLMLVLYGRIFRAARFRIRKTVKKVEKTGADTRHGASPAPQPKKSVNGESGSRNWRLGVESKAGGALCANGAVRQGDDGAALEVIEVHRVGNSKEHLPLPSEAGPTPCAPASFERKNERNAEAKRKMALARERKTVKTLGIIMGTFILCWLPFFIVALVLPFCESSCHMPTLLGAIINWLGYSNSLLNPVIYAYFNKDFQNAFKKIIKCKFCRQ
5HT1a antag: human 5-HT1a receptor antagonists, primary screen, cell-based, CHO, Ga15 NFAT-bla reporter | 5-hydroxytryptamine receptor 1A (Homo sapiens), P08908 | CHO 5-HT1a Ga15 NFAT-bla reporter, antagonist mode | inhibition, % at 10 µM | 62,000 compounds, 0.68% hits;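 active means inhibition above the mean of all tested compounds plus 3 SD, cut at about 43% in these data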;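 further: receptor stimulated by 5-CT agonist at 100 nM near EC80; beta-lactamase reporter measured by ratiometric fluorescence of a cleavable substrate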
An asterisk follows results filed as active; i = inactive; ? = inconclusive; · = not tested or not shown.

SMILES | HTR1E antagonist | 5HT1E ag | Htt clearance | HTR1A agonist | 5HT1a antag
OC(COCc1ccco1)CN1CCN(C(c2ccccc2)c2ccccc2)CC1 (stereo unspecified) | 2 | 0 | · | 1 | 20
Cc1ccc(NC(=O)Cc2nc(CSc3nnc(-c4ccc5c(c4)OCO5)o3)cs2)cc1 | 2 | 1 | 52 | 0 | -5
CC(=O)NC(C)C(=O)OCc1ccc(Cl)cc1Cl (stereo unspecified) | -3 | 0 | 4 | -5 | -4
CCOC(=O)c1[nH]c(C)c(C(=O)Nc2cc(OC)ccc2OC)c1C | 49* | -1 | i | -3 | 20
CC12CCC(C(=O)NCc3ccccc3)(OC1=O)C2(C)C (stereo unspecified) | 3 | 0 | · | -2 | 1
Cn1c(=O)[nH]c(=O)c2c1nc(Br)n2CCCSc1nc2ccccc2o1 | 34* | 0 | 22 | 3 | 14
COCC(=O)Nc1cccc(Br)c1 | -9 | 0 | ? | 20* | 1
O=C1c2oc3ccc(F)cc3c(=O)c2C(c2cccc(O)c2)N1CCCN1CCOCC1 (stereo unspecified) | -1 | 30* | · | 0 | -14
COc1ccc(-n2nnc3c(SCC(=O)N4CCN(c5ccccc5)CC4)ncnc32)cc1 | 3 | -2 | · | -1 | 2
COc1ccc(N2CCN(c3ncnc4c3cnn4-c3ccc(C)cc3C)CC2)cc1 | -3 | 0 | 28 | -1 | 3
Cc1ccc(-c2noc(CCC(=O)NCCc3ccccc3Cl)n2)cc1 | 1 | 21* | · | -1 | 14
CC(=O)NCc1ccc(C(=O)CSc2nnc(-c3ccncc3)n2Cc2ccccc2)o1 | 1 | 12* | 20 | 0 | -2
Cc1c(-c2ccc(F)cc2)nc(N)c(C#N)c1-c1cccs1 | · | · | 14 | · | ·
O=C(COC(=O)Cc1ccsc1)NC1CCCCCC1 | -1 | -1 | 74* | -2 | 0
COc1ccc(OC)c(CNc2nc3ccccc3n2CCN2CCCCC2)c1 | -1 | 0 | -57 | -1 | 29
c1coc(CNc2ncnc3sc4c(c23)CCCCC4)c1 | 4 | 0 | · | -1 | 3
Oc1c(C(c2cccc(F)c2)N2CCN(Cc3ccccc3)CC2)sc2ncnn12 (stereo unspecified) | 3 | 0 | · | 2 | -2
O=C(c1ccco1)N1CCN(C(=O)N2c3ccccc3Sc3ccccc32)CC1 | 74* | -1 | -100 | -2 | 58*
O=C(NCc1ccco1)C1CCN(C(=O)c2cc3sccc3n2Cc2ccc(Cl)cc2)CC1 | 0 | -1 | · | 0 | 45*
O=C1CN(C(=O)c2ccccc2F)c2ccccc2N1 | 1 | 0 | · | -2 | -8
COCCN1Cc2cccc(C(=O)NCc3ccc4c(c3)OCO4)c2C1=O | 15 | 0 | · | 238* | 1
N#Cc1c(N)nc(SCC(=O)NCCc2ccccc2)c(C#N)c1-c1cccs1 | 13 | 2 | · | 12 | ·
O=C(CCn1c(=O)oc2ccccc21)NCCN1CCOCC1 | 3 | 0 | · | -1 | -4
CCn1c2ccccc2c2nnc(SCN3C(=O)c4ccccc4C3=O)nc21 | 38* | -1 | · | 1 | -1
Fc1ccc(-c2nnc(-n3nnc4ccccc43)c3ccccc23)cc1 | · | · | -46 | · | ·
SMILES | HTR1E antagonist | 5HT1E ag | Htt clearance | HTR1A agonist | 5HT1a antag
c1ccc2c(c1)oc1c(N3CCN(Cc4ccc5c(c4)OCO5)CC3)ncnc12 | -10 | 0 | -80 | 63* | 29
c1ccc(Cn2ccc(-c3cnc(-c4ccccc4)s3)n2)cc1 | · | · | 24 | · | ·
CC1CCCCC1n1c(=S)[nH]c2ccccc2c1=O (stereo unspecified) | 5 | 11* | · | 2 | -8
CCN(CC)c1ccc2cc(NC(=O)CCC(=O)O)c(=O)oc2c1 | 55* | 0 | · | -3 | 40
NS(=O)(=O)c1cc2c(cc1Cl)NC=NS2(=O)=O | -10 | 0 | · | 0 | ·
Cc1ccc2c(CSc3nc4ccccc4c(=O)n3CCCO)cc(=O)oc2c1 | 33* | 0 | · | -1 | 16
